In PubChem BioAssay one finds composite z-score and z-score data, which are given here for 13 compounds.

Calls of active or inactive are those of the source.

The nature of assay [1]: binders of probe aFSTL3 on microarray, primary screen, stem cell growth factor project, biochemical, small-molecule microarray, fluorescence 635/667 (AID 1064).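 Note: measures binding of the biotinylated anti-FSTL3 antibody to printed compounds.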 The conditions noted are these: higher = more signal.
Assay [2] can be described thus: binders from COS7 lysate, DM2A8 probe, primary screen, torsin A project, cell lysate, small-molecule microarray, fluorescence 635/667 (AID 1065). The conditions noted are these: higher = more signal, COS7 lysate expressing mutant human TOR1A.
Assay [3] is described as follows: binders of probe aFGF2 on microarray, primary screen, stem cell growth factor project, biochemical, small-molecule microarray, fluorescence 635/667 (AID 1067).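 Note: measures binding of biotinylated aFGF2 protein to printed compounds on slides; z-score merges feature fluorescence and signal-to-noise across triplicate slides.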 To be noted: higher = more signal.
Assay [4] in a line: binders of probe aFGF10 on microarray, primary screen, stem cell growth factor project, biochemical, small-molecule microarray, fluorescence 635/667 (AID 1071).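 Note: score merges 667 nm spot intensity and signal to noise from triplicate slides.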 The conditions noted are these: higher = more signal.
Assay [5] addresses Neurogenic locus notch homolog protein 2 (Homo sapiens) (UniProt Q04721). Description: Notch2 binders on small-molecule microarrays, primary screen, biochemical, small-molecule microarray, 635 nm fluorescence, stem cell growth factors (AID 1073). To be noted: Notch2 binding, higher = more signal.
For assay [6], the target named is Pro-neuregulin-1, membrane-bound isoform (Homo sapiens) (UniProt Q02297). Description: NRG1 binders on small-molecule microarrays, primary screen, psychiatric disease protein project, biochemical, small-molecule microarray, fluorescence 635/667 (AID 1075).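 Note: score combines 667 nm spot fluorescence with signal to noise.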 To be noted: NRG1 binding, 635 nm fluorescence, higher = more signal.
Sequence of Pro-neuregulin-1, membrane-bound isoform (Homo sapiens) (Q02297 whole entry, looked up, the tested form may be a part, canonical isoform): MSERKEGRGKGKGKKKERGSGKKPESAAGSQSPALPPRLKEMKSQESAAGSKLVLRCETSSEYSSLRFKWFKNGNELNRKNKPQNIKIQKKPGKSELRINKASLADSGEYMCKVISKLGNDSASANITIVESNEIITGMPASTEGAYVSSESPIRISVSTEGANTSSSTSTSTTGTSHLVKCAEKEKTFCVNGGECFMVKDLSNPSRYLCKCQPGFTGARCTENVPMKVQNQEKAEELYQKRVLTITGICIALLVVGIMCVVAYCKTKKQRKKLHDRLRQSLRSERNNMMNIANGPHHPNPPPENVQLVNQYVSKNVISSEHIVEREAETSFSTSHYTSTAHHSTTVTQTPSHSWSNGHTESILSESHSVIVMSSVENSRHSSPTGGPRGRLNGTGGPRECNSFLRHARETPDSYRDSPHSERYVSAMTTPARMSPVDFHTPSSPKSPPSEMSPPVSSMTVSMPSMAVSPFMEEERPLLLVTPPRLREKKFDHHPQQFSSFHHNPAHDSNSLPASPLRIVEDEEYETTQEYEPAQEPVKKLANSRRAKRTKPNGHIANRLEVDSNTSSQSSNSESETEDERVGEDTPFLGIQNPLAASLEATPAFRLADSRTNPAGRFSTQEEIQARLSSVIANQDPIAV
Assay [7] deals with Neuregulin-1 EGF-like domain. Description: binders of neuregulin-1 EGF-like domain, primary screen, biochemical, small-molecule microarray, 635 nm fluorescence (AID 1081).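 Note: binding of the protein to compounds printed on small-molecule microarray slides.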 To be noted: small-molecule microarray binding, higher = more signal.
A short description of assay [8]: FRG1 promoter luciferase signal modulators, primary screen, FRG1 inhibition for FSHD, cell-based, C2C12 myotubes, firefly/Renilla luciferase, luminescence (AID 1084). The conditions noted are these: higher = more signal, called active from +8 up or from −8 down.
A short description of assay [9]: binders of probe aFST on microarray, primary screen, stem cell growth factor project, biochemical, small-molecule microarray, fluorescence 635/667 (AID 1086).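 Note: score merges 667 nm fluorescence with signal-to-noise of each printed compound spot.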 To be noted: higher = more signal.
Assay [10] can be described thus: binders of probe aHhip on microarray, primary screen, stem cell growth factor project, biochemical, small-molecule microarray, fluorescence 635/667 (AID 1087).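 Note: score merges spot fluorescence at 667nm with spot signal to noise ratio.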 The conditions noted are these: higher = more signal.

Sequence of Neurogenic locus notch homolog protein 2 (Homo sapiens) (Q04721 whole entry, looked up, canonical isoform): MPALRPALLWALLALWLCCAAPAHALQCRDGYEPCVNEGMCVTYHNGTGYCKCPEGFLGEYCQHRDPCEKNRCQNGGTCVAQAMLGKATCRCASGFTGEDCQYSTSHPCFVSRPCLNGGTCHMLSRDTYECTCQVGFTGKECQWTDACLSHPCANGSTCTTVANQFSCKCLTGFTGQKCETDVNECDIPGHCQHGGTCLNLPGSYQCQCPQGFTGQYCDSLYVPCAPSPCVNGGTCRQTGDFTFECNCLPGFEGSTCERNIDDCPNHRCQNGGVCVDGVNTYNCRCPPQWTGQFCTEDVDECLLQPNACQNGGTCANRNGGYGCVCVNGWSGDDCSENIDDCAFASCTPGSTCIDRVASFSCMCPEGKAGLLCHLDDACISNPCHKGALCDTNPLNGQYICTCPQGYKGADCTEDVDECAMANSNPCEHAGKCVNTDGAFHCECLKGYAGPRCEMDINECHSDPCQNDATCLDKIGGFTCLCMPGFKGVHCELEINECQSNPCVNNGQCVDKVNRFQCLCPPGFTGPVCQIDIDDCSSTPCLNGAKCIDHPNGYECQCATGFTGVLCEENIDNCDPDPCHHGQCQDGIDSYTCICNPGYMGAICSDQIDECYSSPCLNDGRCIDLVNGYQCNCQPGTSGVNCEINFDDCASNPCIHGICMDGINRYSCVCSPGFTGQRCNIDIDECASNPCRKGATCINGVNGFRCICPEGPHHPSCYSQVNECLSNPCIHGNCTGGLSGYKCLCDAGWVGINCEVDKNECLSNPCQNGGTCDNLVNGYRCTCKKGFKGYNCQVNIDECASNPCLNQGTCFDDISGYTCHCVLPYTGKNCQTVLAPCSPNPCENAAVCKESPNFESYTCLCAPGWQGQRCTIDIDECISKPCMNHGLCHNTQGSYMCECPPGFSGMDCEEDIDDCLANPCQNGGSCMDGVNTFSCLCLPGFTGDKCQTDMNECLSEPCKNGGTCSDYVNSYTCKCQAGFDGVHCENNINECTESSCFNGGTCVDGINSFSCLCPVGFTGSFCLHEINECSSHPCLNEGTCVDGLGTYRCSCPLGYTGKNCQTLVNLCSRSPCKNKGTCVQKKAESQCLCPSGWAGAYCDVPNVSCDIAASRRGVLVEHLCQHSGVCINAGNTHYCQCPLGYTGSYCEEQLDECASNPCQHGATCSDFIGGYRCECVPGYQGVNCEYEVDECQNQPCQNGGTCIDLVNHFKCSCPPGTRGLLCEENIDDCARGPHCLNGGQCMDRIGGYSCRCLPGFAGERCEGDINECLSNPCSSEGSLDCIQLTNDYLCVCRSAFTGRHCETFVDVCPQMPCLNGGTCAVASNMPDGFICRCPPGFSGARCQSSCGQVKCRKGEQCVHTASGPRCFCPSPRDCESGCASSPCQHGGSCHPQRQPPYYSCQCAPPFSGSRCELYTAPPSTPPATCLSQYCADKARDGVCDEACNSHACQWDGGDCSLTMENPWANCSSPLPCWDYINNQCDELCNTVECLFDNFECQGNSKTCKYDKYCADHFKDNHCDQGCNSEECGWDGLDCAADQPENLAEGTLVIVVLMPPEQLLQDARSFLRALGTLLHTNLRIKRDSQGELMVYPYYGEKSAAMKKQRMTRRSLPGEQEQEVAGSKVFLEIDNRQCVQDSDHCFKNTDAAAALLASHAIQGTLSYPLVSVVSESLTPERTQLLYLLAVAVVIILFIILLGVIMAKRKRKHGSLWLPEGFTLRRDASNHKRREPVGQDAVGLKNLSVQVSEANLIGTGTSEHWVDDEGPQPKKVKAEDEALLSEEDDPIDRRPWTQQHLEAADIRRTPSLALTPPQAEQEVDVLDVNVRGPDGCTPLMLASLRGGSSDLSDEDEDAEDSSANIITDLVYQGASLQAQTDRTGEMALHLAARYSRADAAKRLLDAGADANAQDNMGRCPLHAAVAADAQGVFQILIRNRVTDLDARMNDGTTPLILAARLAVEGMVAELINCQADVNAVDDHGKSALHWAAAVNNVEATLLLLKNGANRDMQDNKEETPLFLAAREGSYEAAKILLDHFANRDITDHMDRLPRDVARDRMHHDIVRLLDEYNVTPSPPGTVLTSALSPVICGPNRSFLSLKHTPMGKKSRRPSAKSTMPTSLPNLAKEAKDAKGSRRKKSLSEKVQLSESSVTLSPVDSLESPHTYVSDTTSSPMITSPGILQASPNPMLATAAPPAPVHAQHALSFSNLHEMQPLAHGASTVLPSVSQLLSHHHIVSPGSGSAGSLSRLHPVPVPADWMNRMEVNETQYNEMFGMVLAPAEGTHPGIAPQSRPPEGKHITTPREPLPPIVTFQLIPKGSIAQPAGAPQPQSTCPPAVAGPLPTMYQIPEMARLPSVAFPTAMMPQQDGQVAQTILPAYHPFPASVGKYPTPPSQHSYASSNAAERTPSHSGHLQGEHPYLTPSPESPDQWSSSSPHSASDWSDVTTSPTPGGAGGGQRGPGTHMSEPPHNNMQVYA

Regarding `CC(C)=CCCC(C)=CC(O)C1C=CC2C(=O)N(c3ccccc3)C(=O)C2N1Nc1ccc(C(C)C)cc1` (stereo not given), the composite z-score is -0.345 in assay [1]; -0.687 in [2]; 0.0218 in assay [3]; 0.249 in assay [4]; 1.21 in assay [5]; 1.63 in [6]. The figures for the composite z-score in assay [7], in [9] and in assay [10] were 1.06, 1.07 and -0.13, respectively. In [8], the z-score was 0.821 (inactive).

Regarding `CCCCCCc1nc(-c2ccc(-c3ccc(Cl)c(Cl)c3)o2)c(C)c2c1[Si](C(C)C)(C(C)C)OC2`, the composite z-score was -0.495 in [1]; -0.866 in [2]; -0.144 in assay [3]; -0.475 in assay [4]; -0.363 in assay [5]; 0.0643 in assay [6]. Moreover, the composite z-score in assay [7] is -0.416; in [9], -0.0878; in assay [10] it was 0.0505. In addition, the z-score in [8] is 0.333 (inactive).

For `COCCCNC(=O)[C@]1(Cc2ccccc2)N=C(c2ccc(OCCCO)cc2)O[C@@H]1c1ccccc1CN=[N+]=[N-]`, the composite z-score in assay [1] is 0.134; in [2], 0.719; in [3], 0.0584; in assay [4], 1.03; in assay [5], 1.49; in assay [6], 1.87. Besides, the composite z-score in assay [7] is 0.837; in assay [9], 0.88; in assay [10], -0.156. Also, in [8], the z-score is -2.22 (inactive).

Take `C=CCN(Cc1ccccc1)C(=O)C(c1cccs1)N(C(=O)/C=C\C(=O)O)c1ccc(CCOCCO)cc1` (stereo not given): the composite z-score in [1] was 0.146; in assay [2], -0.182; in assay [3], -0.176; in assay [4], -0.865; in assay [5] it was -1.84; in [6], 0.718. In addition, the composite z-score in assay [7] is 0.0305; in assay [9] it was -1.35; in assay [10], -0.134. Besides, in [8], the z-score is 0.988 (inactive).

For `CCCCC(=C=CC[C@H](O)c1cccc(OCCO)c1)C[C@H](O)c1ccccn1`, the composite z-score in assay [1] is -0.37; in [2], 0.0714; in assay [3], -0.112; in assay [4], 0.528; in assay [5], -0.202; in assay [6], 0.163. For the same compound, the composite z-score in assay [7] is 0.719; in assay [9] it was -0.157; in assay [10] it was -0.236. In addition, in assay [8], the z-score was -0.692 (inactive).

In the case of `CC(C)[Si](C#CCCCC#N)(O[C@H](c1ccccc1)c1cn(Cc2cccc(Cl)c2)nn1)C(C)C`, the composite z-score was -0.37 in assay [1]; 0.558 in assay [2]; -0.104 in assay [3]; 0.689 in assay [4]; 0.799 in assay [5]; -0.0808 in [6]. Also, the composite z-score in assay [7] stood at 0.603; in assay [9], 0.624; in assay [10], 0.136. Moreover, in assay [8], the z-score was -1.04 (inactive).

As for `O=c1cccc(-c2ccccc2Cl)o1`, the composite z-score is -0.152 in assay [1]; -0.201 in assay [2]; -0.0621 in [3]; 0.366 in [4]; 0.772 in [5]; -0.234 in [6]. Also, the composite z-score is 0.311 in assay [7], 0.241 in assay [9] and -0.0047 in [10]. Further, the z-score in assay [8] was 1.17 (inactive).

With `C=CC[C@]1(C(=O)N2CCOCC2)N=C(c2ccc(OCCCO)cc2)O[C@H]1c1ccccc1N=[N+]=[N-]`, the composite z-score in [1] was -0.0247; in assay [2] it was 0.572; in assay [3], 0.102; in assay [4], 0.642; in [5], 1.24; in assay [6], 1.8. Further, the composite z-score was found to be 1.25 in [7], 1.2 in [9] and 0.0596 in assay [10]. Further, the z-score in assay [8] was -0.322 (inactive).

Take `O=C1C2C=CC(C(O)c3ccc(-c4ccccc4)s3)N(Nc3ccccc3)C2C(=O)N1c1ccccc1` (stereo not given): the composite z-score in assay [1] was -0.288; in [2] it was -0.109; in [3] it was 0.198; in [4] it was 0.44; in assay [5] it was 1.61; in assay [6] it was 2. The composite z-score in assay [7] was 1.33; in [9] it was 1.62; in [10], -0.0618. Further, the z-score in [8] is -2.89 (inactive).

With `[N-]=[N+]=Nc1ccccc1C[C@]1(C(=O)N2CCCCC2)COC(c2ccc(OCCCO)cc2)=N1`, the composite z-score in assay [1] was -0.11; in assay [2], 0.0405; in [3] it was 0.0605; in assay [4] it was 0.87; in assay [5], 0.708; in [6] it was 1.64. Also, the composite z-score in [7] is 0.995; in assay [9] it was 0.755; in assay [10], -0.353. Further, the z-score in assay [8] is -2.42 (inactive).

For `COc1ccc(NC(=O)O[C@H]2[C@H](OC(=O)c3cc4ccccc4[nH]3)[C@@H](OC(=O)c3cc4ccccc4[nH]3)[C@@H](OC)O[C@@H]2CO)cc1`, the composite z-score in [1] was -0.147; in assay [2] it was 0.0444; in assay [3], 0.0014; in assay [4] it was 0.528; in [5], 0.23; in assay [6], 0.765. Further, the composite z-score in assay [7] amounted to 0.543; in assay [9], 0.0417; in assay [10], 0.21. Also, the z-score in assay [8] was 2.22 (inactive).

For the compound `COC(=O)[C@@]1(Cc2ccc(OC)cc2)[C@H]2c3cc(C(=O)N4CCCC4)n(CCc4ccc(O)c(O)c4)c3C[C@H]2CN1C(=O)c1ccccc1`, the composite z-score amounted to 1.65 in assay [1]; 0.269 in assay [2]; 0.0215 in [3]; 0.0359 in assay [4]; 1.33 in assay [5]; 2.26 in assay [6]. Besides, the results for the composite z-score in assay [7], in assay [9] and in assay [10] were 1.11, 0.939 and -0.156, respectively. Moreover, the z-score in assay [8] is 2.61 (inactive).

In the case of `CCCC=C(CCC)[C@@H](NS(=O)(=O)c1ccc(Cl)cc1)c1ccc(C(=O)OC)cc1`, the composite z-score in assay [1] was -0.172; in assay [2] it was -0.114; in assay [3], -0.0841; in assay [4] it was 0.484; in assay [5], 0.41; in assay [6], -0.194. For the same compound, the composite z-score in assay [7] was 0.866; in assay [9], 0.0699; in assay [10] it was -0.236. In addition, the z-score in assay [8] is 2.58 (inactive).
